The values that follow come from PubChem BioAssay (Tox21).

Results filed as inconclusive are left out. Activity calls are given as the source filed them. Unless noted, the call rests on the fitted dose curve.

A short description of test [1]: Nuclear factor erythroid 2-related factor 2/antioxidant responsive element (Nrf2/ARE) small molecule agonists: qHTS cell viability counter screen in human keratinocytes (AID 1919968; active means well fitted curve in the direction sought with a large enough effect in the repeat runs; an effect the other way counts as inactive or inconclusive; further: nearly all actives have a fitted effect of over 55% in size). The procedure, abridged: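 KeratinoSens HaCaT cells, 1,500/well, preincubated 5 h, then exposed to compounds in DMSO for 23 h at 37 C/5% CO2. Viability read as CellTiter-Fluor fluorescence after 1 h, in the same wells as the ARE-luciferase read.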

Test [2] can be described thus: Nuclear factor erythroid 2-related factor 2/antioxidant responsive element (Nrf2/ARE) small molecule agonists: luciferase reporter gene qHTS assay in human keratinocytes (AID 1919969). Further: nearly all actives have a fitted effect of over 35% in size. For orientation: In a reporter assay the amount or activity of a reporter protein is the signal.
The target in test [3] is Gonadotropin-releasing hormone receptor (Homo sapiens) (UniProt P30968). The test can be described thus: Human gonadotropin-releasing hormone receptor (GnRHR) small molecule agonists, calcium flux assay in GnRHR-HEK293 cells (AID 1920063). Further: nearly all actives have a fitted effect of over 35% in size. The procedure, abridged: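 HEK293 cells stably expressing human GnRHR were dye-loaded for 1 h at 37 C. Compound was added in agonist mode and fluorescence (Ex/Em 480/540) recorded kinetically for 3 min. Fifteen concentrations, triplicates.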
Sequence of Gonadotropin-releasing hormone receptor (Homo sapiens) (P30968 whole entry, looked up): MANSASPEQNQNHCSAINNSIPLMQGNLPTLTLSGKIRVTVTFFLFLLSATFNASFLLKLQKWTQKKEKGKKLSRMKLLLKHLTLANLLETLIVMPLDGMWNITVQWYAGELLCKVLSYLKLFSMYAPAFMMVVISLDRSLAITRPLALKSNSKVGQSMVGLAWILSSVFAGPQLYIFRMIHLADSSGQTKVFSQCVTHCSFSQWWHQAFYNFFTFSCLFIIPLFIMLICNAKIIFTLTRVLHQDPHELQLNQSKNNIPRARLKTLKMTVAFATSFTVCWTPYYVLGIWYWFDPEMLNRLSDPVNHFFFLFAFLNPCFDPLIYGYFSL

Test [4] addresses KiSS-1 receptor (Homo sapiens) (UniProt Q969F8). The test can be described thus: Human kisspeptin (KISS1R) small molecule agonists, calcium flux assay in KISS1R-HEK293 cells (AID 1920064; active means well fitted curve in the direction sought with a large enough effect in the repeat runs; an effect the other way counts as inactive or inconclusive). The procedure, abridged:
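HEK293 cells stably expressing human KISS1R were loaded with calcium dye for 1 h at 37 C, then given compound; fluorescence (Ex/Em 480/540) was read kinetically for 3 min. Fifteen concentrations, triplicate.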
A general note: Calcium flux is commonly read through the fluorescence of an indicator in the cells.

Test [5] is described as follows: G protein-coupled receptor (GPCR) small molecule agonists, calcium flux assay: HEK293 wild type cell line counter screen (AID 1920065). The procedure, abridged: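 Wild-type HEK293 cells plated 18 h, loaded with calcium dye 1 h at 37 C, then compounds added in agonist mode (ATP as positive control). Kinetic fluorescence Ex/Em 480/540 recorded 3 min at 1 sec intervals; 15 concentrations, triplicate.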

Test [6] in a line: p53 small molecule agonists, cell-based qHTS assay with human liver microsomes (AID 1963577).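 Further: p53 response element beta-lactamase reporter cells with liver microsomes plus NADPH.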 The procedure, abridged:
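Reporter activation was measured by LiveBLAzer fluorescence intensity in p53RE-bla cells, which had been exposed to compounds for 16 h at 37 C alongside 0.5 mg/mL human liver microsomes and 0.5 mg/mL NADPH (final concentrations).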
Background: Quantitative high-throughput screening tests each substance at several concentrations.

Test [7] can be described thus: p53 small molecule agonists, cell-based qHTS assay with human liver microsomes: qHTS cell viability counter screen (AID 1963579). Further: nearly all actives have a fitted effect of over 45% in size. The procedure, abridged: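 HLM-supplemented (0.5 mg/mL final) and NADPH-supplemented (0.5 mg/mL final) p53RE-bla cultures, 4,000 cells per well, were dosed with compounds in DMSO for 16 h at 37 C; luminescent ATP detection (CellTiter-Glo, 30 min, room temperature) quantified surviving cells.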

The nature of test [8]: p53 small molecule agonists, cell-based qHTS assay with rat liver microsomes: qHTS cell viability counter screen (AID 1963580). Further: nearly all actives have a fitted effect of over 45% in size. In a few lines: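 In HCT-116 cells carrying a p53 response element-bla reporter, compounds were metabolically activated in situ by rat liver microsomes with NADPH over 16 h. Cell ATP content then served as the cytotoxicity measure.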
Test [9] has as its target 5-hydroxytryptamine receptor 2A (Homo sapiens) (UniProt P28223). The test can be described thus: 5-hydroxytryptamine receptor 2A (HTR2A) small molecule antagonists, cell-based qHTS assay (AID 1963586). Further: nearly all actives have a fitted effect of over 45% in size. Further: potency means the concentration at half of the fitted maximal effect. In a few lines:
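Antagonist-mode intracellular calcium assay: DOI (4 nM) added after 5 min compound pre-incubation at room temperature to dye-loaded HTR2A-CHO cells. Fluorescence followed for 3 min, sampled every second.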

For test [10] the target is unchanged. The test can be described thus: 5-hydroxytryptamine receptor 2A (HTR2A) small molecule agonists, cell-based qHTS assay (AID 1963587). Further: nearly all actives have a fitted effect of over 30% in size. Further: potency means the concentration at half of the fitted maximal effect. The procedure, abridged:
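HTR2A-CHO cells, plated 18 h at 37 C/5% CO2, dye-loaded 1 h at 37 C; compounds in DMSO added by pin tool (agonist mode). Intracellular calcium flux read as kinetic fluorescence on FDSS over 2 min at 1 s intervals.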

Test [11] concerns the target Muscarinic acetylcholine receptor M1 (Homo sapiens) (UniProt P11229). The test can be described thus: Cholinergic receptor muscarinic 1 (CHRM1) small molecule antagonists, cell-based qHTS assay (AID 1963588). Further: nearly all actives have a fitted effect of over 40% in size. In a few lines:
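CHRM1-CHO calcium-flux assay, antagonist mode. Cells were seeded 18 h, dye-loaded 1 h at 37 C and given compound for 5 min at RT, then acetylcholine was added at 50nM. FDSS fluorescence was read 3 min; 15 concentrations, three runs.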

Test [12] shares this target. The experiment in a line: Cholinergic receptor muscarinic 1 (CHRM1) small molecule agonists, cell-based qHTS assay (AID 1963589). Further: nearly all actives have a fitted effect of over 35% in size. In a few lines: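 CHO cells stably expressing human CHRM1 were loaded with calcium dye for 1 h at 37 C, then compound was added in agonist mode. Intracellular calcium fluorescence was followed kinetically at 1 s intervals. Fifteen concentrations were tested in three independent runs.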

For test [13], the target named is D(2) dopamine receptor (Homo sapiens) (UniProt P14416). The experiment in a line: Dopamine D2 receptor (DRD2) small molecule antagonists, cell-based qHTS assay (AID 1963595; active means well fitted inhibition curve with a large enough effect in the signal ratio in the repeat runs, with a control signal flat; the % refers to the signal ratio). In a few lines:
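HEK293 cells stably expressing DRD2 were preincubated with 0.1 mM Ro20-1724, then with compound for 10 min at room temperature. Cells were stimulated with 200 nM NKH477 plus 12 nM quinpirole for 30 min, and cAMP was read by HTRF.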

The nature of test [14]: p53 small molecule agonists, cell-based qHTS assay: qHTS cell viability counter screen (AID 1963581). Further: nearly all actives have a fitted effect of over 45% in size. The procedure, abridged:
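p53RE-bla HCT-116 cells, compounds added 5 h after plating and incubated 16 h at 37 C. Cytotoxicity measured in the same wells as intracellular ATP by CellTiter-Glo luminescence after 30 min at room temperature.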

Test [15] can be described thus: p53 small molecule agonists, cell-based qHTS assay (AID 1963582; active means well fitted activation curve with a large enough effect in the signal ratio in the repeat runs, not every such curve was filed as active; the % refers to the signal ratio). The procedure, abridged:
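p53RE-bla reporter cells, compounds added in DMSO after 5 h plating, incubated 16 h at 37 C. Beta-lactamase read via 2 h room-temperature LiveBLAzer B/G FRET substrate, fluorescence intensity.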

Test [16] deals with Beta-2 adrenergic receptor (Homo sapiens) (UniProt P07550). The experiment in a line: Adrenergic beta2 receptor (ADRB2) small molecule antagonists, cell-based qHTS assay (AID 1963592). Further: series mostly up to about 92 µM; nearly all actives have a fitted effect of over 50% in size. The procedure, abridged:
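Cells (CHO, stable ADRB2 overexpression) incubated 18-20hr at 37C; compounds added from DMSO; agonist mix (1nM isoproterenol, 100uM IBMX, 25uM Ro-20-1724) added; 0.5hr RT; d2-cAMP and anti-cAMP-cryptate added; 1hr RT; 665/615 nm read.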

The target of test [17] is D(2) dopamine receptor (Homo sapiens) (UniProt P14416). The test can be described thus: Dopamine D2 receptor (DRD2) small molecule agonists, cell-based qHTS assay (AID 1963594). Further: nearly all actives have a fitted effect of over 35% in size. Further: potency means the concentration at half of the fitted maximal effect. In a few lines: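 HEK293 cells stably expressing DRD2 were cultured 24 h at 37 C, then given Ro20-1724 (0.1 mM final) and compounds for 10 min at room temperature. NKH477 (200nM) was then added for 30 min. cAMP was read by HTRF.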
Sequence of D(2) dopamine receptor (Homo sapiens) (P14416 whole entry, looked up): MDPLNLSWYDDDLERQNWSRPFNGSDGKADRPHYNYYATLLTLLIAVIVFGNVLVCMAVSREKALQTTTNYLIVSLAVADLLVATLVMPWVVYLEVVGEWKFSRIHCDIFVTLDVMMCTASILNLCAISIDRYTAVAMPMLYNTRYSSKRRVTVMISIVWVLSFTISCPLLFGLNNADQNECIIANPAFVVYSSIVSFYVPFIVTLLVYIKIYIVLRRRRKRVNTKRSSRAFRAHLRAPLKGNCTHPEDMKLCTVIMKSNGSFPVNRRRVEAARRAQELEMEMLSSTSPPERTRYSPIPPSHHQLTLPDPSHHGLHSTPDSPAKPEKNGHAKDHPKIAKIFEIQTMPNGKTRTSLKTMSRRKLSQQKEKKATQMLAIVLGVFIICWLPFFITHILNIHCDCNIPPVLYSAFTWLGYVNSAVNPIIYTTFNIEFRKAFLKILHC

Test [18] is described as follows: p53 small molecule agonists, cell-based qHTS assay with rat liver microsomes (AID 1963578). The procedure, abridged: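 Compound in DMSO added to p53RE-bla cells 5 h post-plating; rat microsomes/NADPH 0.5 mg/mL final; 16 h, 37 C; LiveBLAzer 2 h RT.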
The nature of test [19]: cAMP Responsive Elements (CRE) small molecule agonists, cell-based qHTS assay (AID 1963590). In a few lines: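 CRE-bla HEK 293T cells, 2,000/well in DMEM with 10% dialyzed FBS and 25 mM HEPES, pre-incubated 18 h at 37 C, then exposed to compound 3 h at 37 C. Beta-lactamase reporter read with LiveBLAzer B/G FRET substrate after 2 h at room temperature.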
The nature of test [20]: cAMP Responsive Elements (CRE) small molecule antagonists, cell-based qHTS assay (AID 1963591; active means well fitted inhibition curve with a large enough effect in the signal ratio in the repeat runs, not every such curve was filed as active; the % refers to the signal ratio). In a few lines: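 CRE-bla HEK293T cells plated 18 h, then given compound plus NKH477 at 0.25 uM final for 3 h at 37C. Beta-lactamase reporter read with LiveBLAzer B/G FRET substrate after 2 h at room temperature.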

Sequence of KiSS-1 receptor (Homo sapiens) (Q969F8 whole entry, looked up): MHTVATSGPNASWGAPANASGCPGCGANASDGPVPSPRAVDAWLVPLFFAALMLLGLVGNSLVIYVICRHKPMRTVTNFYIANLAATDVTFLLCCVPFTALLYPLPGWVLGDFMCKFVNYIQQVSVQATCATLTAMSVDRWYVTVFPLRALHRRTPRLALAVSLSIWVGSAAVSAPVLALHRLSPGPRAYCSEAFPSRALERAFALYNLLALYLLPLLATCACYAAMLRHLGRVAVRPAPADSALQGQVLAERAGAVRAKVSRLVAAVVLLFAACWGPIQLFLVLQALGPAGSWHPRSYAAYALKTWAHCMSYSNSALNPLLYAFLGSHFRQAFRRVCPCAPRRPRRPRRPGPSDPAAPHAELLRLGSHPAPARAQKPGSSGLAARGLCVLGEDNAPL
Sequence of Muscarinic acetylcholine receptor M1 (Homo sapiens) (P11229 whole entry, looked up): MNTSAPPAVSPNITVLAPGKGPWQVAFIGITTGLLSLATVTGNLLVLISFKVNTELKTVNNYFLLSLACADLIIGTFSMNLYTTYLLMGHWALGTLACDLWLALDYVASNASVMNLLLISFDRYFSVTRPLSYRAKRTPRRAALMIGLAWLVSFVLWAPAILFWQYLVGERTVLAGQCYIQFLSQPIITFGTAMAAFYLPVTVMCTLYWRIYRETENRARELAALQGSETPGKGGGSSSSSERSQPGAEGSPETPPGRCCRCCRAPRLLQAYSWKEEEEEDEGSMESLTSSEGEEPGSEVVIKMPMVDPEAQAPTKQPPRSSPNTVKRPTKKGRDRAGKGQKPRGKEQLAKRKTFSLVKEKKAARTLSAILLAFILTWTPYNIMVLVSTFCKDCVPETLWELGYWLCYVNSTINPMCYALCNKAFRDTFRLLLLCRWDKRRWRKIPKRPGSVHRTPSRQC
Sequence of 5-hydroxytryptamine receptor 2A (Homo sapiens) (P28223 whole entry, looked up): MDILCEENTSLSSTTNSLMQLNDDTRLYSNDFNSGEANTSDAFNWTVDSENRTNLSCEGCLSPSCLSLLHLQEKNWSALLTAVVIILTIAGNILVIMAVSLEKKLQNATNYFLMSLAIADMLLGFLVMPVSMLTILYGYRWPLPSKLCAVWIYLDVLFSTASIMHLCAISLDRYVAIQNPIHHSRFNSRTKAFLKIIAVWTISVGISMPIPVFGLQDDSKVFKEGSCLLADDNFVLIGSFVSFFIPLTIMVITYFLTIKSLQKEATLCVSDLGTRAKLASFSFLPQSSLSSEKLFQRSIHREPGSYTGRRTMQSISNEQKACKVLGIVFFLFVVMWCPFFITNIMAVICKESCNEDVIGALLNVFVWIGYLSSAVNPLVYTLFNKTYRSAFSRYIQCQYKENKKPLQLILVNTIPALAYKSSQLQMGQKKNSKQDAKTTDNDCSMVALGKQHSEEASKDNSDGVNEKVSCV
Sequence of Beta-2 adrenergic receptor (Homo sapiens) (P07550 whole entry, looked up): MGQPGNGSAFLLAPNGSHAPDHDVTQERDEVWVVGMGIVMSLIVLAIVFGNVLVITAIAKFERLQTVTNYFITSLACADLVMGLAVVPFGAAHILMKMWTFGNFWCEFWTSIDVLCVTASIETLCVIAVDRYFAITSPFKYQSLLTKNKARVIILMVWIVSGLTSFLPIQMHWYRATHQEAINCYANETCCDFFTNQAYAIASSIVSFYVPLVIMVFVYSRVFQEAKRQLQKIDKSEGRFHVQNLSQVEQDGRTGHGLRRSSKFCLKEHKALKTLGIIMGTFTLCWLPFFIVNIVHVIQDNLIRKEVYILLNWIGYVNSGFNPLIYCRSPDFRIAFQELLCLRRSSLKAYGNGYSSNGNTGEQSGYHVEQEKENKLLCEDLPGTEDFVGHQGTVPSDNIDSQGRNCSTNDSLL

Regarding `CC(C)[C@H](C(=O)O[C@H](C#N)c1cccc(Oc2ccccc2)c1)c1ccc(Cl)cc1`, the Potency result in test [1], in test [2], in test [3], in test [4], in test [5] and in test [6] was “inactive” each time. For the same compound, the Potency result in test [7], in [8], in [9], in test [10], in [11] and in [12] was “inactive” throughout. The Potency result in test [13] was “inactive”.
`O=C(O)c1ccc2[nH]cc(CCCCN3CC=C(c4ccccc4)CC3)c2c1`: the Potency result in test [1], in test [2], in test [3], in test [4], in test [5] and in test [6] was “inactive” each time. The Potency result in test [7], in [8], in [14], in [15], in test [10] and in [11] was “inactive” in each case. In addition, the Potency result in [12], in [16] and in test [13] was “inactive” in each case. Further, the Potency in [17] is 8.4 nM (active).
As to `CCCCCCCCBr`, the Potency entry in test [1], in test [2], in test [3], in test [4], in test [5] and in test [18] was “inactive” each time. Further, the Potency entry in [7], in test [8], in test [14], in test [15], in test [9] and in test [10] was “inactive” throughout. Also, the Potency entry in [11], in [12], in test [19], in test [20] and in test [16] was “inactive” each time.
Take `OP(O)c1ccccc1`: the Potency result in test [1], in [2], in test [3], in [4], in test [5] and in test [6] was “inactive” each time. The Potency entry in test [7], in test [8], in [14], in [15], in test [9] and in test [10] was “inactive” throughout. Moreover, the Potency result in test [11], in [12], in test [19], in test [16] and in [13] was “inactive” each time.
As for `CC(C)CBr`, the Potency result in [1], in test [2], in test [3], in test [4], in test [5] and in test [18] was “inactive” throughout. The Potency result in [7], in [8], in [14], in test [15], in test [9] and in test [10] was “inactive” in each case. Besides, the Potency result in test [11], in [12], in [19], in [20], in test [16] and in test [17] was “inactive” in each case.
Consider `COc1cc(CC(C)N)cc(OC)c1OC` (stereo unspecified), for which the Potency entry in test [1], in test [2], in [3], in [4], in [5] and in [18] was “inactive” throughout. The Potency entry in test [7], in test [8], in [14], in test [15], in test [11] and in [12] was “inactive” in each case. For the same compound, the Potency result in [19], in test [20] and in [13] was “inactive” each time. For the same compound, the Potency in test [9] was 228 nM (active); in [10], 265 nM (active).
As to `CCOC(=O)COc1ccc(Cl)cc1Cl`, the Potency entry in test [1], in test [2], in [3], in test [4], in test [5] and in test [6] was “inactive” throughout. The Potency result in [7], in [8], in [14], in test [15], in test [9] and in [10] was “inactive” throughout. Moreover, the Potency entry in test [11], in test [12], in [20], in test [16], in test [17] and in [13] was “inactive” throughout.
